Source: PubChem BioAssay (NCI)
The panel holds about 83,000 compounds, 20% with a hit somewhere; the sample as a whole holds those more often.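 Growth was measured after 48 h exposure to one concentration of compound in 96-well plates. Values under 10 count as active.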 A number with no mark means an inactive call. Activity calls are given as the source filed them.

Key:
Experiment in all cases: NCI-60 one-dose screen, 48 h (100 = growth as untreated, 0 = no growth, -100 = all killed)
Details in all cases: 10 µM unless noted
NCI-H23 lung = test system: NCI-H23 lung
NCI-H226 lung = test system: NCI-H226 lung
NCI-H322M lung = test system: NCI-H322M lung
HOP-62 NSCLC = test system: HOP-62 NSCLC
NCI-H460 lung = test system: NCI-H460 lung
HOP-92 NSCLC = test system: HOP-92 NSCLC
NCI-H522 lung = test system: NCI-H522 lung
A549/ATCC NSCLC = test system: A549/ATCC NSCLC
786-0 renal = test system: 786-0 renal
COLO 205 colon = test system: COLO 205 colon
DU-145 prostate = test system: DU-145 prostate
K-562 leukemia = test system: K-562 leukemia
MALME-3M melanoma = test system: MALME-3M melanoma
MDA-MB-231 breast = test system: MDA-MB-231 breast
RXF 393 renal = test system: RXF 393 renal
SF-268 CNS = test system: SF-268 CNS
SF-295 CNS = test system: SF-295 CNS
SF-539 CNS = test system: SF-539 CNS
UACC-257 melanoma = test system: UACC-257 melanoma
M14 melanoma = test system: M14 melanoma

Compound | growth (NCI-H23 lung) | growth (NCI-H226 lung) [%] | growth (NCI-H322M lung) | growth (HOP-62 NSCLC) | growth (NCI-H460 lung) | growth (HOP-92 NSCLC) | growth (NCI-H522 lung) | growth (A549/ATCC NSCLC) [%] | growth (786-0 renal) | growth (COLO 205 colon) | growth (DU-145 prostate) | growth (K-562 leukemia) | growth (MALME-3M melanoma) | growth (MDA-MB-231 breast) | growth (RXF 393 renal) | growth (SF-268 CNS) [%] | growth (SF-295 CNS) | growth (SF-539 CNS) | growth (UACC-257 melanoma) | growth (M14 melanoma)
COc1ccc(/C=C/c2c(C(=O)/C=C/c3ccccc3)c(C)nc3ccccc23)cc1 | 20% | 45.5 | 28.4% | -13.9% (active) | -48.1% (active) | 66.2% | -24.5% (active) | 20.2 | 13.5% | 3.63% (active) | 5.61% (active) | 6.28% (active) | 17.8% | 31.3% | -23% (active) | 45.3 | 22.1% | -39.5% (active) | 8.08% (active) | 15.3%
Nn1c(=O)c(=O)[nH]c2c(cnn2-c2ccccc2)c1=O | 108% | 94.2 | 108% | 86.2% | 117% | 106% | 96.2% | 101 | 103% | 121% | 114% | 96.4% | 106% | 105% | 113% | 99.7 | 102% | 99.8% | 107% | 110%
O=C(NNc1cnccn1)c1nc2cc(F)ccc2n2cccc12 | 25.4% | 14.1 | 18% | 15% | 2.78% (active) | 34.9% | -2.38% (active) | 11.1 | 28.6% | 7.25% (active) | 25.7% | 10.8% | 11% | 27.5% | 9.53% (active) | 26 | 12.9% | 5.57% (active) | -9.5% (active) | 5.33% (active)
Cc1ccc(-c2nc3nc(-c4ccccc4)nc(N4CCCN(S(C)(=O)=O)CC4)c3o2)cc1 | 86.6% | 58.1 | 93.9% | 66.5% | 4.39% (active) | 84.9% | 78.8% | 38.8 | 87.7% | 86.5% | 57.1% | 84.5% | 55.5% | 73.5% | 19.4% | 76 | 87.4% | 30.7% | 75.4% | 70.9%
Cc1c(Cl)cccc1C(=O)Nc1nc2c(s1)CN(C(=O)c1ccc(C(F)(F)F)cc1)CC2 | 33.7% | 50.9 | 45.2% | 41.8% | 0.935% (active) | 35.9% | 11.4% | 25.5 | 40.3% | 6.86% (active) | 15.7% | 10.3% | 44.6% | 34.4% | 21.9% | 38.4 | 25.1% | -24.5% (active) | 63.7% | 10.2%
O=C(Nc1cnc(Nc2ccc(N3CCOCC3)nc2)nc1Oc1ccc(C(F)(F)F)cc1)c1ccncc1 | 70% | 92.8 | 87.3% | 93.1% | 74.3% | 94.1% | 82.8% | 80.5 | 96.8% | 99.8% | 66% | 78.7% | 96.9% | 94.5% | 93.1% | 86.3 | 104% | -53.1% (active) | 92.8% | 99%
C=C(C)[C@@H]1CC[C@]2(C(=O)N3CCN(C)CC3)CC[C@]3(C)[C@H](CC[C@@H]4[C@@]5(C)CC[C@H](OC(=O)c6ccccc6C(=O)O)C(C)(C)[C@@H]5CC[C@]43C)[C@@H]12 | 99.9% | 99.4 | 101% | 98% | 103% | 102% | 84.2% | 104 | 101% | 111% | 104% | 102% | 97.4% | 96.9% | 111% | 92.8 | 104% | 97.6% | 107% | 99.3%
COc1cc(Cl)c(C)cc1NC(=O)c1cc2ccccc2cc1O | 2% (active) | 13.3 | 9.8% (active) | 26.5% | 6.83% (active) | -15.4% (active) | -11.5% (active) | 10 | 14.1% | 86.9% | 26.4% | 14.5% | -8.31% (active) | -23.8% (active) | 11.7% | 24 | -15.1% (active) | 22.1% | -1.4% (active) | 24.1%
C#CC#CC#CC#CC#CC#CC#CC#CC[C@@H]1OC[C@@H](COC(=O)O[C@@H](C(=O)O[C@H]2C[C@@]3(O)[C@@H](OC(=O)c4ccccc4)[C@@H]4[C@]5(OC(C)=O)CO[C@@H]5C[C@H](O)[C@@]4(C)C(=O)[C@H](OC(C)=O)C(=C2C)C3(C)C)[C@@H](NC(=O)c2ccccc2)c2ccccc2)O1 | 27.1% | 32.3 | 23.5% | 95.2% | 99.7% | 42.9% | 92.4% | 94.7 | 16.3% | 108% | 102% | 7.18% (active) | 37.4% | 5.64% (active) | -12.3% (active) | 94.5 | 0.0837% (active) | -8.27% (active) | 95.5% | -6.06% (active)
Cc1[nH]c(C2CC(c3ccc(C(F)(F)F)c(F)c3)=NN2c2ccccc2)c(C)c1C(=O)NCC(F)(F)F (stereo not given) | 89% | 77.2 | 88% | 91.4% | 94.2% | 113% | 89.5% | 84.8 | 90.7% | 93.7% | 94.7% | 76% | 79.7% | 88.8% | 80.8% | 84.7 | 87.1% | 94.4% | 97.6% | 94.8%
COCCn1cc(-c2csc(-c3c[nH]c4ccc(Br)cc34)n2)c2cccnc21 | 32.3% | 58 | 59.5% | 45.4% | 20.7% | 2.14% (active) | -28.3% (active) | 23.1 | -4.75% (active) | 24.9% | 46.7% | 0.0972% (active) | 53.1% | 4.45% (active) | 58.9% | 44.3 | 17.7% | 45.5% | 28.9% | 14.3%
Nc1nc(N)c2c(n1)NC(c1ccc(Cl)cc1)C1CCc3ccccc3C1=N2 (stereo not given) | 47.2% | 60.2 | 71.7% | 84.2% | 22.7% | 94.3% | 76.7% | 64 | 64.4% | 51.6% | 64.1% | 31% | 19.6% | 76.8% | 83.3% | 72.3 | 20.7% | 54.3% | 58.2% | 70.4%
O=C(/C=C/c1cccc(Cl)c1Cl)Nc1ncc(Cc2ccccc2Cl)s1 | 79.2% | 67.7 | 78.5% | 42.4% | 33.9% | 61.6% | 17.5% | 58.2 | 68.7% | 45.4% | 53.3% | 13.4% | 62.1% | 75% | 37.8% | 82.2 | 21.4% | 11.5% | 78.1% | 12.5%
NC(=O)c1cccc([C@@H]2O[C@H](CO)[C@@H](O)[C@H]2O)c1 | 63.7% | 73.1 | 87% | 47.7% | 103% | 52.4% | 42.2% | 71.6 | 12.9% | 40.5% | 66.5% | 27% | 103% | 55.5% | 73.3% | 48 | 65.7% | 14.4% | 97.7% | 17.1%
COc1ccc(CCN(CC(=O)N(CC(N)=O)C2CCC[C@@H]2OCc2ccccc2)C(=O)CN(C(=O)CN(CCc2ccc(Cl)cc2)C(=O)CN(C(=O)CN(C)Cc2ccccc2F)[C@H](C)C2CCCCC2)[C@H](C)C2CCCCC2)cc1OC (stereo not given in full) | 31.9% | 53.5 | 40.6% | 41.8% | 28.3% | 10.3% | 24.5% | 23.4 | 44% | -17.4% (active) | 43.7% | 10.4% | 51.7% | 29.7% | -10% (active) | 26.5 | -0.412% (active) | 33.7% | -5.66% (active) | 19.3%
